A selection: hits, their analogues and other compounds. The true share with any hit is near 9.3%.
ELG1 genotox: inducers of genotoxicity in HEK293T ELG1-luciferase cells. AID 504466. HEK293T ELG1-luciferase reporter, luminescence, 16 h. 1.3% of 330,000 active. Potency, µM (doses to about 46 µM), for the others: at the top dose activity change, positive = activation, hits mostly activators; further: % of control where 0% means no effect; nearly all actives have a fitted effect of over 60% in size
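Luminescence read-out: rising ELG1-luciferase signal, reflecting elevated ELG1 protein under genetic stress, flags genotoxic compounds. Cells were treated for 16 hr at 37 °C before ONE-Glo detection.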
FLuc modulator: counter-screen for miR-21 project: firefly luciferase inhibitors or activators. P08659. purified FLuc, Km substrates, luminescence inhibition. Potency, µM (top dose mostly 57.5 µM), without a hit: top-dose activity change, negative = inhibition, hits mostly inhibitors. 6.9% of 360,000 active. AID 588342;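 further: plate controls were vehicle for no effect and reference inhibitor for full effect; nearly all actives have a fitted effect of over 55% in size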
Target sequence (P08659 whole entry, looked up): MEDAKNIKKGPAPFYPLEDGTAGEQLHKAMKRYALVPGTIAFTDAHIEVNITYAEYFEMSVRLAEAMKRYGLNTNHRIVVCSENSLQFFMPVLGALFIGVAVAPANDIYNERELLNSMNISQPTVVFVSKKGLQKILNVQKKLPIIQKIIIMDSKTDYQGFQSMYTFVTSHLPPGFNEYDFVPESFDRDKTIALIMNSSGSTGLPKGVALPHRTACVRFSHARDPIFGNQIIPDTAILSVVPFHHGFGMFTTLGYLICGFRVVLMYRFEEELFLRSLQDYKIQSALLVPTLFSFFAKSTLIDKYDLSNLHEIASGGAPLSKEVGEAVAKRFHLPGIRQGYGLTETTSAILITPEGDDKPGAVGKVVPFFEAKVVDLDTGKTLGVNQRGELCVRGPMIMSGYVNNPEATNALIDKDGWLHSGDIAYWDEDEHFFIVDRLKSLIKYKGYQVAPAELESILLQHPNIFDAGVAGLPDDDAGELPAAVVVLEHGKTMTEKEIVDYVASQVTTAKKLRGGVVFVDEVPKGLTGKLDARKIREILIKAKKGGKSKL
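Biochemical qHTS of compounds, final roughly 60 µM downward over six points, against 10 nM purified firefly luciferase using Km concentrations of substrates (10 uM D-luciferin, 10 uM ATP) in Tris acetate pH 7.5 buffer; luminescence output.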
Rab9 promoter act: activates the Rab9 promoter; Potency, µM (doses to about 9.22 µM), inactives show at the highest dose activation, negative = inhibition, usual class: activators; Huh7 Rab9 promoter-luciferase reporter, luminescence, 24 h; AID 485297; 2.8% of 320,000 active; further: % of control where 0% means no effect; nearly all actives have a fitted effect of over 60% in size
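Stable Rab9-luc Huh7, 1500 cells/well, 2 h settle; cmpd in DMSO, 24 h, 37 °C/5% CO2; luciferase reagent 10 min RT; luminescence.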
SMN2 splice enh: enhancers of SMN2 splice variant expression. 2.8% of 210,000 active. Potency, µM (doses to about 46.1 µM), without a hit: at the highest dose activity change, positive = activation, most hits filed as activators. AID 1458. HEK293 SMN2-luciferase splicing reporter, luminescence, 30-36 h; further: % of control where 0% means no effect; nearly all actives have a fitted effect of over 55% in size
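HEK293 cells carry an SMN2 minigene-luciferase reporter in which exon 7 inclusion puts luciferase in frame. Cells were seeded at 2000 cells/well, attached for 10-12 hours, then exposed to compounds for 30-36 hours at 37C before ONE-Glo luminescence.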
NPC1 promoter act: activators of NPC1 promoter | Huh7 NPC1 promoter luciferase reporter, 24 h | Potency, µM (series often up to 9.22 µM), for the others: top-dose activation, most hits filed as activators | 2.4% of 320,000 active; further: % of control where 0% means no effect; nearly all actives have a fitted effect of over 60% in size
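Stably transfected Huh7 (NPC1 promoter→luciferase), 1500 cells/well in Opti-MEM + 10% FBS, 2 h settle, then compound 24 h at 37 °C. Luminescence after 10 min with Amplite reagent.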
ELG1 DNA repair: ELG1-dependent DNA repair inhibition. HEK293T ELG1-luciferase reporter, luminescence, 16 h; DNA damage induced by 5-fluorouridine. Potency, µM (doses to about 46.1 µM), for the others: at the highest dose activity change, negative = inhibition, hits mostly inhibitors. AID 504467. 2.3% of 330,000 active; further: on the % scale 0 is the no-effect control and ±100 the full control effect; nearly all actives have a fitted effect of over 55% in size
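Step one: seed 2,000 cells per well. Step two: pin-transfer compound or DMSO alongside 5-fluorouridine. Step three: incubate 16 hr, 37 °C, 5% CO2. Step four: add ONE-Glo, wait 30 min, read luminescence.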
Numbers without * were called inactive; ? = inconclusive; / = no result shown; [ ] = dose if it differs, or a comment. The call rests on the fitted dose curve; in most records, active means well fitted curve in the direction sought with a large enough effect; inconclusive means small, poorly fitted or top-dose-only effect, or another doubt; inactive means no such curve, though single readings can be large; an effect the other way counts as inactive or inconclusive. Potency means the concentration at half of the fitted maximal effect.

SMILES	ELG1 genotox	FLuc modulator	Rab9 promoter act	SMN2 splice enh	NPC1 promoter act	ELG1 DNA repair
COc1ccc(NC(=O)Nc2ccc(C)cc2Br)c(OC)c1	12.7%	0.0%	-1.5%	5.3%	-1.0%	26.7%
CC1(C)Oc2ccc(NC(=O)c3ccco3)cc2O1	?	6.01µM*	2.51µM*	12.6µM*	1µM*	?
Cc1cc(Br)ccc1NC(=O)CNC(=O)COc1ccccc1C	-1.5%	0.7%	-0.6%	/	-0.7%	15.0%
Cc1cc(C(=O)Nc2c(C)n(C)n(-c3ccccc3)c2=O)c2ccccc2n1	2.9%	1.6%	0.2%	9.8%	1.8%	-15.7%
O=C(Nc1ccc(N2CCN(c3ncccc3C(F)(F)F)CC2)nc1)c1cccs1	-22.8%	?	-15.9%	/	-6.4%	20.6µM*
COCCCNC(=O)C[C@H]1C[C@H](C(=O)N2CCCCC2)[C@@]2(CCc3ccccc3)c3[nH]c4ccc(Cl)cc4c3CCN2C1=O	-2.0%	/	/	/	/	20.6µM*
Cc1cccc(-n2ncc3c(NCCOCCO)ncnc32)c1	/	19µM*	/	/	/	/
CN(Cc1ccccc1)S(=O)(=O)c1ccc(NC(=S)NC(=O)C2CCCC2)cc1	-16.7%	2.1%	-12.4%	-2.2%	-26.3%	16.4µM*
Cc1ccc(C(=O)Nc2sc3c(c2C#N)CCCCC3)cc1C	?	?	3.16µM*	?	2.24µM*	?
C=CCNC(=S)Nc1sc2c(c1C#N)CCCC2	-1.1%	21.3µM*	2.2%	12.1%	-1.4%	3.8%
Cc1ccc(NC(=O)c2ocnc2C)cc1Cl	?	12µM*	3.16µM*	14.1µM*	?	?
CC1CCCN(C(C(=O)NC2CCCCC2)c2cc3c(cc2[N+](=O)[O-])OCO3)C1 (centres undefined)	0.7%	-13.0%	0.3%	?	5.4%	24.9%
C/C(=C\C(=O)c1ccc(C)cc1)Nc1ccc(N2CCOCC2)cc1	-0.2%	-1.4%	14.1%	8.6%	0.0%	-2.6%
CCC(=O)c1ccc(OCC(=O)OCC(=O)N(C)CC(=O)Nc2ccc(F)cc2)cc1	-2.4%	-0.8%	-2.0%	/	0.0%	1.3%
CSc1nsc2nc(=O)c(/C=C3\C(C)=Nc4ccccc43)c(N)n12	-5.2%	15.1µM*	22.5%	7.4%	8.6%	-8.0%
CCC1CCCCN1CCCNC(=O)C1CCN(S(=O)(=O)N2CCC3(CC2)OCCO3)CC1 (centres undefined)	0.4%	-1.5%	-0.8%	/	-1.6%	10.4%
CCn1ncc(NC(=S)NCCc2ccccc2)c1C(N)=O	-1.3%	-1.6%	0.6%	-5.8%	2.9%	6.9%
NS(=O)(=O)c1ccc(NC(=O)COc2cccc3ccccc23)cc1	3.7%	2.4%	-0.7%	/	1.5%	1.9%
Cc1ccc(C(=O)CC(=O)c2cccc(F)c2)c(O)c1	?	12µM*	13.8%	-40.8%	6.4%	0.0%
CC(C)(C)n1ncc2c(=O)n(CC(=O)N3CCCC3)cnc21	3.2%	-0.9%	0.2%	8.6%	0.7%	-12.6%
Cc1cc(=O)[nH]c(SCC(=O)Nc2ncc(S(=O)(=O)c3ccc([N+](=O)[O-])cc3)s2)n1	0.2%	?	-2.8%	/	-0.8%	-14.9%
CCn1cnc2cc(NCc3nc4ccccc4n3C)ccc21	1.64µM*	3.01µM*	0.501µM*	7.08µM*	0.794µM*	?
CCC(=O)Nc1ccc(NC(=O)c2oc3ccccc3c2C)cc1	9.0%	5.36µM*	-9.4%	/	-5.3%	16.6%
O=c1[nH]cccc1-c1nc2ccccc2[nH]1	?	?	29.4%	/	?	?
Cc1ccc(C(=O)Nc2ccn(Cc3ccc(F)cc3)n2)o1	18.5%	15.1µM*	?	/	?	?
CCCc1cc(=O)[nH]c(SCC(=O)C(C)(C)C)n1	2.2%	-0.6%	3.7%	-17.5%	0.3%	1.0%
Cc1c(Cl)cccc1NC(=O)c1cccc(OC(F)F)c1	5.0%	?	18.6%	-7.8%	17.8%	?
